We go through 57 molecules from PubChem BioAssay AID588814 (The Scripps Research Institute Molecular Screening Center, 2011).

SMILES strings stand for the structures. Hit rate of the full screen: of about 360,000 compounds, about 1,200 (0.33%) were called active.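 The calls were made as follows: active = activation above the run's mean compound activation plus 3 SD (cut at about 16% in these data); inactive = the rest.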 What follows is part of a selection rich in actives, with near analogues and random picks from the rest.

Muscarinic acetylcholine receptor M1 (Homo sapiens), sequence (P11229 whole entry, looked up): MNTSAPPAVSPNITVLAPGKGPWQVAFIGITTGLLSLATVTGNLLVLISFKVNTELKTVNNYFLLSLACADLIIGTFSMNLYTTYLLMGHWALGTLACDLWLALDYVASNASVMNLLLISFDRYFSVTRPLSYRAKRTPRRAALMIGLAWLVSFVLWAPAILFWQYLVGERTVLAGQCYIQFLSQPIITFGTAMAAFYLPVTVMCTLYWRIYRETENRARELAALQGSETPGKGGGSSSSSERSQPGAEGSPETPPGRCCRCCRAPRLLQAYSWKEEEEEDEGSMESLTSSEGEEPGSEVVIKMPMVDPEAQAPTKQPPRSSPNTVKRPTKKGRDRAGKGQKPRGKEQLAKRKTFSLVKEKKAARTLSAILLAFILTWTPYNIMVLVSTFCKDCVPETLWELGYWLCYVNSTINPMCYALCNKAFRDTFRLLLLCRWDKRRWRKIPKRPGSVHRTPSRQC

This assay addresses Muscarinic acetylcholine receptor M1 (Homo sapiens) (UniProt P11229). Put plainly: CHRM1 activation via calcium signal – Fluo-8 calcium fluorescence, CHO-K1 cells, HTS, primary screen (AID 588814).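 Also: peak over basal fluorescence ratio within a 140 s kinetic read after compound addition.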 The settings on record: CHO-K1 hM1, Fluo-8 calcium fluorescence, agonist mode; at 3 µM; active compounds read high; 0% DMSO, 100% acetylcholine EC100.
For the molecule `Cc1ccc(NS(=O)(=O)c2ccc3c(c2)NC(=O)CO3)cc1`, the activation is 2.14% (inactive).
In the case of `Cc1nn(C)cc1N1C(=O)c2cccc3c(N)ccc(c23)C1=O`, the activation is 44.5% (active).
For `Cc1ccc(NC(=O)CN2C(=O)NC(C)(c3ccc(Cl)cc3)C2=O)c(Br)c1` (configuration not stated), the activation was 17.6% (active).
Then `O=C1C(=O)N(c2ccccc2)c2ccccc21`, with 13.1% (inactive); and `CC1=NCCN1S(=O)(=O)c1ccc(Br)c(C)c1`, with -3.91% (inactive).
Then `CCN(CC)CCCC(C)n1c2nc(=O)[nH]c(=O)c-2nc2cc(Cl)ccc21` (configuration not stated), with 182% (active); and `O=C(c1ccccc1)c1cccn1CC(=O)N1CCN(c2ccc(F)cc2)CC1`, with 0.36% (inactive); and `O=C1Nc2ccc([N+](=O)[O-])cc2C1=Nc1cccc(CO)c1`, with 0.24% (inactive).
As for `CN1c2ccc(C=O)c3c(C=O)ccc(c23)N(C)C1(C)C`, the figure is -7.9% (inactive); as for `COc1ccc(C(=O)NC(=S)NNC(=O)c2c(-c3ccccc3)noc2C)cc1`, 44.6% (active).
Regarding `Nc1c(C(=O)Nc2ccc3c(c2)OCCO3)nnn1Cc1ccccc1`, the activation was 1.21% (inactive).
As for `CC(=O)Nc1cccc(-c2ccnc3c2CC(C)(C(=O)NCc2ccccc2)O3)c1` (configuration not stated), the figure is -0.77% (inactive); as for `O=C(Nc1ccc(Cl)cc1)N1CCc2[nH]c3ccccc3c2C1`, 21.6% (active); as for `CCN1CCc2nc(NC(=O)c3cc(F)c(F)cc3Cl)sc2C1`, -7.11% (inactive).
As for `CCc1ccc(NC(=O)N2CCc3ccccc3C2)cc1`, the figure is -5.56% (inactive); as for `O=S(=O)(c1cccs1)N1CCN(CCOc2ccccc2)CC1`, -2.7% (inactive).
As for `Cc1occc1-c1nnc(SCC(=O)NC2(C#N)CCCC2)n1C`, the figure is -1.84% (inactive); as for `O=C(CCN1CCN(c2ccccc2)CC1)NNC(=S)Nc1ccccc1`, -3% (inactive); as for `COc1cc(OC)c(-n2cc(-c3ccc(Cl)cc3)[nH]c2=O)cc1Cl`, 58% (active).
With `Cc1ccc(SCC(=O)Nc2nncs2)cc1`, the activation is 0.6% (inactive).
As for `C[C@H]1CN([C@@H](C)CO)C(=O)c2cc(C3=CCCCC3)cnc2O[C@@H]1CN(C)C(=O)Cc1ccccc1`, the figure is -6.56% (inactive).
Then `COc1cc(OC)cc(C(=O)NCC(=O)OCC(=O)NC(C)CCc2ccccc2)c1` (configuration not stated), with -5.47% (inactive); and `Cc1ccccc1NC(=S)NC(=O)Cc1ccc(Cl)cc1`, with 29.9% (active); and `COc1ccc(CCNC(=O)/C(C#N)=C2\N=C(NC(=O)c3cccs3)c3ccccc32)cc1`, with 0.74% (inactive).
As for `C=CCNC(=S)N1CCc2[nH]c3ccccc3c2C1`, the figure is 2.34% (inactive); as for `CCN(CC)c1ccc(S(=O)(=O)N2CCOCC2)cc1NC(=O)CSc1cccc[n+]1[O-]`, -5.92% (inactive).
Consider `Nc1ccc2nc3c(=O)[nH]c(=S)[nH]c3nc2c1`, for which the activation was 18.4% (active).
As for `CC(=O)OCCC(C)C`, the figure is -3.12% (inactive).
With `Nc1cc(=O)n(Cc2ccccc2)c(=O)n1Cc1ccccc1`, the activation is -2.41% (inactive).
Take `CCOc1ccc(C(=O)NC(C(=O)NCc2ccccn2)C(C)C)cc1` (configuration not stated): the activation is -5.01% (inactive).
Then `Cc1ccc(Cn2c(C)c(C(=O)NCc3ccccc3C(F)(F)F)sc2=O)cc1`, with -6.02% (inactive); and `COc1ccc(NC(=O)Cn2nnc(C(=O)NCCc3ccc(OC)c(OC)c3)c2N)cc1`, with -1.8% (inactive); and `CCOc1ccc(NS(=O)(=O)c2ccc(C(=O)NC3CCN(Cc4ccccc4)CC3)cc2)cc1`, with -4.76% (inactive).
As for `O=S1(=O)C[C@@H](N2CCN(CCO)CC2)[C@H](COCc2ccccc2)N1`, the figure is 17.3% (active).
For `O=C(NN1CCOCC1)c1cccc(F)c1`, the activation was -3.15% (inactive).
In the case of `N#C/C(=C/c1ccc(N2CCCCC2)o1)C(=O)NCCc1c[nH]c2ccccc12`, the activation was 28.4% (active).
As for `CCOC(=O)C(CC)/C(C)=N\NC(=O)c1cccc(C)c1` (configuration not stated), the figure is -0.97% (inactive); as for `O=C(NC(c1ccc(-c2ccccc2)cc1)c1cnccn1)C1CCN(CCOc2ccc(Cl)cc2Cl)CC1` (configuration not stated), -1.39% (inactive); as for `Nc1c(C(=O)c2cccs2)sc2nsc(SCCN3CCCCC3)c12`, 40.6% (active).
Then `CC(C)c1ccc(NC(=O)Cn2ncc3ccccc32)cc1`, with -2.42% (inactive); and `O=C(COC(=O)c1ccc(Cl)nc1)NCc1ccc2c(c1)OCO2`, with -4.12% (inactive); and `Cc1c[n+]([O-])ccc1[N+](=O)[O-]`, with -2.04% (inactive).
As for `COC(=O)c1ccc(CSc2ccc3nnc(-c4ccccc4)n3n2)o1`, the figure is -7.9% (inactive); as for `CC(=O)OC(C)C[N+](C)(C)C` (configuration not stated), 115% (active); as for `O=C(N/N=C1\CCSC1)c1cc(Cl)ccc1O`, -0.13% (inactive).
With `Cn1nccc1NC(=O)CC(CC(=O)O)c1ccccc1` (configuration not stated), the activation is 0.28% (inactive).
With `Cc1ccccc1NC(=O)c1cc(S(=O)(=O)N2CCOCC2)cs1`, the activation was -2.94% (inactive).
As to `CCCc1cc(=O)[nH]c(SCC(=O)Nc2ccc(S(=O)(=O)N3CCCC3)cc2)n1`, the activation was -4.58% (inactive).
As for `CC(=O)Nc1ccc(OC(=O)COc2ccc(Br)cc2)cc1`, the figure is -5.95% (inactive); as for `O=c1[nH]c2ccccc2n1C1CCN(CCOc2ccccc2)CC1`, 75.4% (active); as for `O=c1o[nH]c(-c2ccccc2)c1N=Nc1c(F)cccc1Cl`, -2.19% (inactive).
For `O=C(N=C1SC2CS(=O)(=O)CC2N1Cc1ccccc1)c1ccccc1` (configuration not stated), the activation was 0.69% (inactive).
As for `CC1(C)CCc2nc(SCc3ccccc3)c(C#N)cc2C1`, the figure is -1.01% (inactive).
Regarding `Cc1[nH]c2ccccc2c1C(=O)COC(=O)c1c(-c2ccccc2)noc1C`, the activation is -5.12% (inactive).
As for `COc1ccccc1S(=O)(=O)c1c(C)cc(C)[nH]c1=O`, the figure is -1.5% (inactive); as for `Cc1ccc(-c2nn(-c3ccccc3)cc2C(=O)NC2CCC(O)CC2)cc1` (configuration not stated), 0.01% (inactive).
Then `Cn1nc(C(F)(F)F)c2cc(NC(=O)OCC(C)(C)C)sc21`, with -6.85% (inactive).
